Screens deposited in PubChem BioAssay by Broad Institute.
The sample as a whole holds a higher share of hits than the screen did.
miR-122 inh = miR-122 suppressors via Renilla sensor increase, primary screen, cell-based, Huh7 psiCHECK-miR122, Renilla luciferase, single point. 48 h. 340,000 compounds, 0.14% hits. AID 623901, 2012. activation, % at 12.5 µM;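 active means mean activation of 30% or more, with every replicate also reaching 30%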;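 further: higher luciferase signal means stronger suppression of miR-122 activity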
Large screens that a line does not name were inactive.

C[C@@H]1CN([C@@H](C)CO)C(=O)c2cc(Br)cnc2O[C@@H]1CN(C)CC1CCOCC1	none
C[C@@H]1CN([C@H](C)CO)C(=O)c2cc(-c3ccc(F)cc3)cnc2O[C@@H]1CN(C)CC1CCOCC1	none
Clc1ccc2c(N/N=C/c3ccccc3Br)ccnc2c1	miR-122 inh 58.8
COCC(=O)N(C)C[C@@H]1Oc2cc(-c3cncnc3)ccc2S(=O)(=O)N([C@H](C)CO)C[C@@H]1C	none
C[C@@H]1CN([C@H](C)CO)S(=O)(=O)c2ccc(C#Cc3ccccc3)cc2O[C@H]1CN(C)C(=O)Nc1ccccc1	none
COc1ccc(NS(=O)(=O)c2ccc(OC)c3ccccc23)cn1	none
C[C@@H]1CN([C@@H](C)CO)C(=O)c2cc(NC(=O)Nc3ccc(C(F)(F)F)cc3)ccc2O[C@@H]1CN(C)CC1CCCCC1	miR-122 inh 40
CC(C)CC#Cc1cnc2c(c1)C(=O)N([C@H](C)CO)C[C@@H](C)[C@H](CN(C)C(=O)Nc1cccc(F)c1)O2	none
CCCNC(=O)N(C)C[C@H]1Oc2cc(Br)ccc2S(=O)(=O)N([C@@H](C)CO)C[C@H]1C	none
CC(C)CC#Cc1ccc2c(c1)O[C@@H](CN(C)C(=O)C1CCOCC1)[C@@H](C)CN([C@@H](C)CO)S2(=O)=O	none
CCCC#Cc1cnc2c(c1)C(=O)N([C@H](C)CO)C[C@H](C)[C@H](CN(C)Cc1ccccc1F)O2	none
C[C@@H]1CN([C@H](C)CO)S(=O)(=O)c2ccc(C#CC3CC3)cc2O[C@H]1CN(C)Cc1ccccn1	none
COC(=O)c1cc(=O)n2c(-c3ccc(OC)cc3)csc2n1	miR-122 inh 37.6
COCC(=O)Nc1ccc2c(c1)C(=O)N(C)C[C@H](OC)[C@H](C)CN(C(=O)COC)[C@@H](C)CO2	none
CC(=O)Nc1ccc2c(c1)C(=O)N(C)[C@H]1CC[C@@H](CC(=O)NCc3ccc(Cl)cc3)O[C@H]1CO2	none
C[C@@H]1CN([C@H](C)CO)C(=O)c2cc(NC(=O)Cc3cn(C)c4ccccc34)ccc2O[C@@H]1CN(C)S(=O)(=O)c1ccc(Cl)cc1	none
COc1ccc(OC)c(Nc2cc(C)nc3ccc(C)cc23)c1	miR-122 inh 32
CCCNC(=O)N(C)C[C@H]1Oc2cc(C#CCOC)ccc2S(=O)(=O)N([C@@H](C)CO)C[C@@H]1C	none
C[C@@H]1CN([C@H](C)CO)C(=O)c2cc(-c3ccncc3)cnc2O[C@H]1CN(C)C(=O)Cc1ccccn1	none
COc1ccc(-c2cnc3c(c2)C(=O)N([C@@H](C)CO)C[C@@H](C)[C@@H](CN(C)C(=O)C2CCOCC2)O3)cc1	none
COCC(=O)N(C)C[C@H]1Oc2cc(C#CC3CC3)ccc2S(=O)(=O)N([C@@H](C)CO)C[C@H]1C	none
CCCC#Cc1cnc2c(c1)C(=O)N([C@@H](C)CO)C[C@@H](C)[C@H](CN(C)Cc1cccnc1)O2	none
CC(=O)N(C)C[C@H]1Oc2cc(C#C[C@H](C)O)ccc2S(=O)(=O)N([C@H](C)CO)C[C@H]1C	none
Cc1ccc(Cn2c(NS(=O)(=O)c3ccccc3)nc3ccccc32)cc1	none
C[C@H](CO)N1C[C@H](C)[C@H](CN(C)CC2CCOCC2)Oc2ncc(C3=CCCCC3)cc2C1=O	none
CCn1c(CCNC(=O)c2ccc(OC)cc2)nnc1SCC(=O)Nc1ccccc1F	none
CC(C)CC#Cc1cnc2c(c1)C(=O)N([C@H](C)CO)C[C@@H](C)[C@H](CN(C)C(=O)NC1CCCC1)O2	none
CO[C@@H]1CN(C)C(=O)c2ccc(NC(=O)NC(C)C)cc2OC[C@H](C)NC[C@H]1C	none
COc1nnc(-c2ccc(N3CCOCC3)c(NC(=O)c3ccccc3)c2)c2ccccc12	miR-122 inh 45.1
C[C@@H]1CN([C@@H](C)CO)S(=O)(=O)c2ccc(/C=C/c3ccccc3)cc2O[C@@H]1CN(C)C(=O)NC1CCCCC1	miR-122 inh 40.9
CC(C)C#Cc1ccc2c(c1)O[C@@H](CN(C)C(=O)CN(C)C)[C@H](C)CN([C@H](C)CO)S2(=O)=O	none
CCCC#Cc1cnc2c(c1)C(=O)N([C@@H](C)CO)C[C@H](C)[C@@H](CN(C)C(=O)C1CC1)O2	none
C[C@@H]1CN([C@H](C)CO)S(=O)(=O)c2ccc(C#Cc3ccccc3)cc2O[C@@H]1CN(C)S(=O)(=O)c1ccccc1F	none
CC(=O)N1[C@H](CNC(=O)C2CC2)[C@@H](c2ccc(-c3ccccc3)cc2)[C@@H]1CO	none
COc1ccccc1-c1ccc2c(c1)O[C@H](CN(C)C(C)=O)[C@@H](C)CN([C@H](C)CO)S2(=O)=O	none
C[C@@H]1CN([C@H](C)CO)C(=O)c2cc(-c3cccc(F)c3)cnc2O[C@H]1CN(C)C(=O)c1cccc(F)c1	none
C[C@H](CO)N1C[C@H](C)[C@@H](CN(C)Cc2cccc(F)c2)Oc2ncc(C3=CCCCC3)cc2C1=O	none
C[C@H](CO)N1C[C@H](C)[C@@H](CN(C)CC2CCOCC2)Oc2cc(Br)ccc2S1(=O)=O	none
COc1cccc(C(=O)Nc2ccc3c(c2)C(=O)N(C)[C@H]2CC[C@H](CC(=O)NCc4ccc(F)cc4)O[C@@H]2CO3)c1	miR-122 inh 53
CCN(C[C@H]1[C@H](c2ccccc2)[C@@H](CO)N1C(=O)C1CC1)C(=O)NC1CCCC1	miR-122 inh 36
CCCC(=O)Nc1ccc2c(c1)C(=O)N(C)[C@H]1CC[C@@H](CC(=O)NCC(F)(F)F)O[C@H]1CO2	none
CCCNC(=O)N(C)C[C@H]1Oc2ncc(C#CCC(C)C)cc2C(=O)N([C@H](C)CO)C[C@@H]1C	none
C[C@@H]1CN([C@@H](C)CO)C(=O)c2cc(C#CCc3ccccc3)cnc2O[C@@H]1CN(C)CC1CCOCC1	none
C[C@@H]1CCCCO[C@@H](CN(C)Cc2ccc3c(c2)OCO3)[C@H](C)CN([C@H](C)CO)C(=O)c2cc(NC(=O)Nc3ccc(C(F)(F)F)cc3)ccc2O1	miR-122 inh 34
C/C=C/c1ccc2c(c1)O[C@@H](CN(C)S(=O)(=O)c1ccccc1OC)[C@H](C)CN([C@@H](C)CO)S2(=O)=O	none
C[C@@H]1CN([C@H](C)CO)S(=O)(=O)c2ccc(-c3ccccc3)cc2O[C@@H]1CN(C)Cc1cncnc1	none
Cc1cccc(S(=O)(=O)C(C#N)c2nc3ccccc3nc2N2CCCC2)c1 (centres undefined)	none
C[C@H]1CN([C@@H](C)CO)C(=O)c2cc(C#CCc3ccccc3)cnc2O[C@H]1CN(C)CC1CCOCC1	none
C[C@@H]1CN([C@H](C)CO)C(=O)c2cc(-c3cccc(F)c3)cnc2O[C@H]1CN(C)C(=O)C1CCOCC1	none
COc1ccccc1NC(=O)N(C)C[C@H]1Oc2ncc(C#CCC(C)C)cc2C(=O)N([C@@H](C)CO)C[C@@H]1C	none
C[C@@H]1CN([C@@H](C)CO)C(=O)c2cc(-c3cccnc3)cnc2O[C@@H]1CN(C)S(C)(=O)=O	none
CN1/C(=C/C=C/c2n(C)c3cc([N+](=O)[O-])c([N+](=O)[O-])cc3[n+]2C)C(C)(C)c2ccccc21	miR-122 inh 37.8
COc1ccccc1-c1cnc2c(c1)C(=O)N([C@H](C)CO)C[C@@H](C)[C@@H](CN(C)C(=O)CN(C)C)O2	none
